Test [1] is described as follows: P-glycoprotein substrates identified in KB-8-5-11 adenocarcinoma cell line, qHTS therapeutic library screen (AID 1346987). Also: nearly all actives have a fitted effect of over 65% in size. Also: potency is read from the fitted curve at half-maximal effect. As to activity change, negative = cytotoxicity: % is scaled to controls: 0 for no effect and ±100 for the full control effect. A digest of the protocol: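 Compounds are pinned in dose-response onto KB-8-5-11 cells (500 cells/well, colchicine-free medium) and left 72 h at 37 degree C. CellTiter-Glo luminescence then yields AC50 values.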
(Quantitative high-throughput screening tests each substance at several concentrations.)

For test [2], the system named is Zika virus NS2B-NS3 protease (unlinked complex). The test can be described thus: Primary screen GU Rhodamine qHTS for Zika virus inhibitors: Unlinked NS2B-NS3 protease assay (AID 1347159). Also: nearly all actives have a fitted effect of over 60% in size. Also: potency is read from the fitted curve at half-maximal effect. The method in brief:
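Percent inhibition came from the 15-min rise in Rhodamine110 fluorescence (1.5 microM substrate, ~15% conversion), normalized to no-inhibitor and no-enzyme wells and Hill-fitted. Unlinked protease, 25 nM, pH 8.0 Tris buffer; compounds up to 114 microM, 15-min preincubation.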

Test [3] in a line: Primary qHTS for inhibitors of nuclear receptor binding SET domain protein 2 (NSD2) in an isogenic RCH-ACV NSD2 p.E1099K mutant (9B) (AID 1645876). Also: nearly all actives have a fitted effect of over 70% in size. Also: potency is read from the fitted curve at half-maximal effect.
Test [4] in a line: Primary qHTS for inhibitors of nuclear receptor binding SET domain protein 2 (NSD2) in an RCH-ACV wild type WT cells (2C) (AID 1645877). Also: nearly all actives have a fitted effect of over 70% in size. Also: potency is read from the fitted curve at half-maximal effect.
The subject of another test is CRL-7250. The experiment in a line: Cytotoxic Profiling of Annotated Libraries Using Quantitative High-Throughput Screening (AID 1296008). Also: nearly all actives have a fitted effect of over 60% in size. Also: potency is read from the fitted curve at half-maximal effect. As to max response: % is scaled to controls: 0 for no effect and ±100 for the full control effect. As to conditions: Five cell lines viability, CellTiter-Glo ATP luminescence, 48-72 h; max response: stronger effect = lower value. A digest of the protocol: (§1)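 Cells exposed to compounds for 48 or 72 hr at 37 degrees Celsius. Viability read as ATP-coupled luminescence with CellTiter-Glo after 10 min at room temperature.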

The subject of the next test is SKOV3. The test can be described thus: Primary qHTS to identify gynecologic anti-cancer compounds using libraries of approved drugs and bioactive compounds (AID 1345084). Also: nearly all actives have a fitted effect of over 55% in size. Also: potency is read from the fitted curve at half-maximal effect. As to conditions: Gynecologic cancer cell panel viability, ATPlite luminescence, 48 h; series mostly up to 57.5 µM. A digest of the protocol: (§2)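 Luminescence from the ATPlite ATP-monitoring reagent indicates viable cell number; lower signal means cytotoxicity. Cells received compound 16 h after seeding and were exposed for 48 h across five concentrations.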

A further test deals with KB-3-1. The experiment in a line: Cytotoxic Profiling of Annotated Libraries Using Quantitative High-Throughput Screening (AID 1296008). Also: nearly all actives have a fitted effect of over 60% in size. Also: potency is read from the fitted curve at half-maximal effect. As to max response: % is scaled to controls: 0 for no effect and ±100 for the full control effect. As to conditions: Five cell lines viability, CellTiter-Glo ATP luminescence, 48-72 h; max response: stronger effect = lower value. A digest of the protocol:
as §1
A general note: In ATP-based viability assays light output follows the ATP content of the culture.

A further test deals with HeLa. The experiment in a line: Primary qHTS to identify gynecologic anti-cancer compounds using libraries of approved drugs and bioactive compounds (AID 1345084). Also: nearly all actives have a fitted effect of over 55% in size. Also: potency is read from the fitted curve at half-maximal effect. As to conditions: Gynecologic cancer cell panel viability, ATPlite luminescence, 48 h; series mostly up to 57.5 µM. The method in brief: as §2
The subject of the next test is NIH3T3. The experiment in a line: qHTS assay to identify novel small-molecules to repurpose for Merkel cell carcinoma treatment (AID 1296009). Also: nearly all actives have a fitted effect of over 60% in size. As to conditions: MCC and control cell lines, CellTiter-Glo viability, 72 h; at 44.8 µM (top of the series) unless noted. A digest of the protocol: (§3)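 Dose-response viability screen; 72 hr exposure at 37 degree celsius; CellTiter-Glo added, 10 min room temperature, luminescence read; RLUs scaled between no-cell and DMSO wells.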

The target in test [5] is Cytochrome P450 2D6 (Homo sapiens) (UniProt P10635). The test can be described thus: Cytochrome P450 family 2 subfamily D member 6 (CYP2D6) small molecule antagonists: luciferase biochemical (cell-free) qHTS assay (AID 1645840; active = well fitted curve in the direction sought with a large enough effect in the repeat runs; an effect the other way counts as inactive or inconclusive; also: potency is read from the fitted curve at half-maximal effect; nearly all actives have a fitted effect of over 55% in size). The method in brief: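 P450-Glo CYP2D6 system: proluciferin substrate converted by enzyme to luciferin, read by luminescence proportional to activity. Enzyme-substrate mix with compound 10 min at room temperature, then NADPH regeneration 1 h before detection reagent.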

Test [6] concerns the target Cytochrome P450 2C9 (Homo sapiens) (UniProt P11712). The experiment in a line: Cytochrome P450 family 2 subfamily C member 9 (CYP2C9) small molecule antagonists: luciferase biochemical (cell-free) qHTS assay (AID 1645842; active = well fitted curve in the direction sought with a large enough effect in the repeat runs; an effect the other way counts as inactive or inconclusive; also: potency is read from the fitted curve at half-maximal effect; nearly all actives have a fitted effect of over 55% in size). A digest of the protocol: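 P450-Glo CYP2C9 system: proluciferin substrate with enzyme in mix containing 0.4% BSA, 10 min at room temperature, then NADPH regeneration solution added and incubated 1 h at 37C. Detection reagent stopped reaction; luminescence read after 20 min as RLU.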

Test [7] can be described thus: qHTS drug screen for cell cycle checkpoint inhibitors in PARPi-resistant BRCA-mutant ovarian cancer cell lines. (AID 1963452; calls by dose curve; also: potency is read from the fitted curve at half-maximal effect). As to conditions: PEO1/OlaR viability, CellTiter-Glo luminescence, 96 h; for Z-AUC: stronger effect = lower value. A digest of the protocol:
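PEO1, PEO4 and PEO1/OlaR ovarian cancer cells, 600 per well, exposed 96 h at 37C to a dilution series. Viability read by CellTiter-Glo luminescence, normalized to DMSO and empty wells; activity summarized as Z-AUC.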

A further test concerns HEK293. The test can be described thus: Cytotoxic Profiling of Annotated Libraries Using Quantitative High-Throughput Screening (AID 1296008). Also: nearly all actives have a fitted effect of over 60% in size. Also: potency is read from the fitted curve at half-maximal effect. As to max response: % is scaled to controls: 0 for no effect and ±100 for the full control effect. As to conditions: Five cell lines viability, CellTiter-Glo ATP luminescence, 48-72 h; max response: stronger effect = lower value. A digest of the protocol:
as §1

Another test concerns HACAT. The test can be described thus: qHTS assay to identify novel small-molecules to repurpose for Merkel cell carcinoma treatment (AID 1296009). Also: nearly all actives have a fitted effect of over 60% in size. As to conditions: MCC and control cell lines, CellTiter-Glo viability, 72 h; at 44.8 µM (top of the series) unless noted. The method in brief: as §3
Where [8] appears, read: measured here: PEO1 parental Z-AUC.

Results filed as inconclusive are left out. Active and inactive are the calls of the source. Unless noted, calls follow the shape of the dose curve; as a rule, active = well fitted curve in the direction sought with a large enough effect; inconclusive = small, poorly fitted or top-dose-only effect, or another doubt; inactive = no such curve, though single readings can be large; an effect the other way counts as inactive or inconclusive.

Cytochrome P450 2C9 (Homo sapiens), sequence (P11712 whole entry, looked up): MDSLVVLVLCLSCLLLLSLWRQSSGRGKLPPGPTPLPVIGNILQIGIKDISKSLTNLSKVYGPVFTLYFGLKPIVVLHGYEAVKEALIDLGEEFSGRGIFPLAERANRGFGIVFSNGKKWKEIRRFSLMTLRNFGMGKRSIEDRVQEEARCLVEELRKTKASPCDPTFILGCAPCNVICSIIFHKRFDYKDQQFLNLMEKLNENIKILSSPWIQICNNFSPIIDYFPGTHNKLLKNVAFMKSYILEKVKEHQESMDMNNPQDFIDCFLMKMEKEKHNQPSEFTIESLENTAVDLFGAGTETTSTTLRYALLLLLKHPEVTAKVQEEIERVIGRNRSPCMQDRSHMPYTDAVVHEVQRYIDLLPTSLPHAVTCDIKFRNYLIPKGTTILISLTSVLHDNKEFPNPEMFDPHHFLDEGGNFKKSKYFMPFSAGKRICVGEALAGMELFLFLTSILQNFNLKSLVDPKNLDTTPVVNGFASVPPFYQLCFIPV
Cytochrome P450 2D6 (Homo sapiens), sequence (P10635 whole entry, looked up): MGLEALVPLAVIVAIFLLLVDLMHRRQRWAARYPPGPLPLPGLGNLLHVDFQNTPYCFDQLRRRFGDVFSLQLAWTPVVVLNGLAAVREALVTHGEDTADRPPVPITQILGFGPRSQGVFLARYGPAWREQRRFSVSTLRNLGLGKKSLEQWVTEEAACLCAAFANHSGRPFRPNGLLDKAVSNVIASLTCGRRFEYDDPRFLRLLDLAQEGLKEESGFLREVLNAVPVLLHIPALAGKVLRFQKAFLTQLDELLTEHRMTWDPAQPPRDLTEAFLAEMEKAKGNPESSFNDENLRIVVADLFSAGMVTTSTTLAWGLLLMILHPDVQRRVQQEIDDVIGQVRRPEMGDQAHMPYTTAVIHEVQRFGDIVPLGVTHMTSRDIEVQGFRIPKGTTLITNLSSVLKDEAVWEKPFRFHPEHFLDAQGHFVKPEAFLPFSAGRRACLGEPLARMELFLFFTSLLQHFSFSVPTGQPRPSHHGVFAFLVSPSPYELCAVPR

For `CN1C(=O)[C@]23CC4C(C)(C)[C@@]5(C[C@@]41CN2CC[C@@]3(C)O)C(=O)Nc1c5ccc2c1OC=CC(C)(C)O2` (some centres not stated), the Potency result (in [1]; in [3]; in [4]; in the test on SKOV3) was “inactive” throughout. In [2], the Potency is 7080 nM (active). Also, the max response in the test with CRL-7250 is -5.32% (inactive).
With `C/C=C(\C)C(=O)O[C@H]1CC2C(=C1C)[C@H]1OC(=O)[C@](C)(O)[C@]1(O)[C@H](OC(=O)CCC)C[C@@]2(C)OC(C)=O` (some centres not stated), the Potency result (in [1]; in test [2]; in the test with SKOV3) was “inactive” each time. The Potency in test [3] is 1000 nM (active); in [4], 709 nM (active); in the test on CRL-7250 it was 2240 nM (active).
`CO/C1=C\C(C)=C\[C@@H](C)[C@@H](O)[C@@H](C)C/C(C)=C/C=C/[C@H](OC)[C@@H]([C@@H](C)[C@@H](O)[C@H](C)[C@@]2(O)C[C@@H](O)[C@H](C)[C@@H](C(C)C)O2)OC1=O`: the Potency in test [1] was 109 nM (active); in test [3], 48.3 nM (active); in [4] it was 30.5 nM (active); in the test on CRL-7250, 86.2 nM (active); in the test on KB-3-1 it was 61.1 nM (active); in the test on HeLa it was 126 nM (active). The Potency entry in [2] was “inactive”.
`CC[C@@H](C)[C@H]1C(=O)O[C@H](C(C)C)C(=O)N(C)[C@@H](C(C)C)C(=O)O[C@H](C(C)C)C(=O)N(C)[C@@H](C(C)C)C(=O)O[C@H](C(C)C)C(=O)N1C`: the Potency in test [1] was 4320 nM (active); in test [3] it was 2160 nM (active); in [4] it was 1530 nM (active); in the test on CRL-7250, 3850 nM (active). In addition, the Potency result in test [2] was “inactive”.
For the compound `C[C@H]1CC[C@@H]2[C@@H](C)[C@H]3[C@H](C[C@H]4[C@@H]5CC=C6CC(O[C@@H]7O[C@H](CO)[C@@H](O)[C@H](O[C@@H]8O[C@H](CO)[C@@H](O)[C@H](O)[C@H]8O)[C@@H]7O[C@@H]7O[C@@H](C)[C@H](O)[C@@H](O)[C@H]7O)CC[C@]6(C)[C@H]5CC[C@]34C)N2C1` (some centres not stated), the results for the outcome (in [1]; in the test with NIH3T3) were “inactive [at 9.29 µM]” and “inactive [at 9.27 µM]”, respectively. Moreover, the Potency entry in test [2] was “inactive”. Besides, the max response with CRL-7250 is -16.5% (inactive). In addition, the activity change, negative = cytotoxicity in the test on HeLa is 8.23% [at 11.6 µM] (inactive).
`COc1ccc(CCNCc2ccc(OC)c3ccccc23)cc1`: the Potency result (in test [2]; in the test with HeLa; in the test on SKOV3) was “inactive” each time. Moreover, the Potency in test [3] was 14500 nM (active); in [4], 16300 nM (active). For the same compound, the figures for the max response with CRL-7250 and in the test on KB-3-1 were -2.06% (inactive) and -13.8% (inactive), respectively.
Consider `CO[C@H]1C[C@H](O[C@H]2CC[C@]3(CO)[C@H]4CC[C@]5(C)[C@@H](C6=CC(=O)OC6)CC[C@]5(O)[C@@H]4CC[C@]3(O)C2)O[C@H](C)[C@H]1O`, for which the Potency is 22.4 nM (active) in test [1]; 50.2 nM (active) in [3]; 79.6 nM (active) in [4]; 70.9 nM (active) in the test on CRL-7250; 224 nM (active) in the test with KB-3-1; 199 nM (active) in the test with HeLa. Moreover, in the test with SKOV3, the Potency is 158 nM (active). The Potency result in test [2] is “inactive”.
Turning to `O=C1CN=C(c2ccccc2Cl)c2cc(Br)ccc2N1`, the Potency in test [5] is 13500 nM (active); in test [6] it was 13500 nM (active); in test [3], 23000 nM (active); in test [4] it was 12900 nM (active). Further, in the test on CRL-7250, the max response was -11.2% (inactive). For the same compound, the outcome in the test on NIH3T3 was inactive. Also, the Potency entry in the test on HeLa was “inactive”.
On to `Cc1ncc(OC[C@@]2(c3cccc(F)c3)C[C@H]2C(=O)Nc2ccc(F)cn2)c(C)n1`, for which the Potency result in test [3] was “inactive”. For the same compound, the Z-AUC in test [7] is -0.208 (inactive); in test [7] (setting [8]), -0.55; in [7] (measured here: PEO4 Z-AUC) it was 0.108. Besides, in the test with HEK293, the max response is 4.45% (inactive). Also, the compound was classed as inactive in the test on HACAT and in the test with NIH3T3.
Turning to `C/C(=C\c1csc(C)n1)[C@@H]1C[C@@H]2O[C@@H]2CCC[C@H](C)[C@H](O)[C@@H](C)C(=O)C(C)(C)[C@@H](O)CC(=O)O1`, the Potency in test [1] is 5.8 nM (active); in test [3], 37.2 nM (active); in test [4], 26.3 nM (active); in test [7], 8.7 nM (active); in the test with HEK293, 6.5 nM (active); with KB-3-1, 8.2 nM (active). Further, the Potency entry in test [2] was “inactive”. The Z-AUC is -2.45 in test [7] (setting [8]) and -2.36 in [7] (measured here: PEO4 Z-AUC).

These data come from PubChem BioAssay (NCATS).
